The source of these data is ChEMBL document CHEMBL4513216, “Probing the Open Global Health Chemical Diversity Library for Multistage-Active Starting Points for Next-Generation Antimalarials” (ACS Infect Dis, 2020).

Hit rate of the full screen: of about 69,000 compounds, about 8,600 (12%) showed an effect of 50% or more. For the sample, strong results were picked, then their nearest neighbours and some compounds at random.

For this experiment, the system named is Plasmodium berghei. Description: Screen against P. berghei liver stage (PbLuc), transformed with Luciferase, at 10uM. The class given is functional, HepG2. To be noted: tested at 10 uM.
In the case of `Cc1cnn(CCNCC(=O)NCc2ccccc2)c1`, the INHIBITION is given as 18.4%.
As for `CCn1cc(CN2CCCC3(CCC(=O)N(CCC(C)C)C3)C2)cn1` (stereo not drawn), the figure is 65.2%.
For `c1ccc(-n2cncn2)c(CNCCn2cccn2)c1` the value was -14.2%; for `Cc1ccc(C(=O)N2CCC3(CC2)COC(COc2cccnc2)C3)o1` (stereo not drawn), 3.69%; for `Cc1cc(C2CCCN(Cc3noc(Cc4ccccc4)n3)C2)n[nH]1` (stereo not drawn), -10.8%.
For `Cc1noc(CCCC(=O)NC(C)c2ccccn2)n1` (stereo not drawn), the INHIBITION worked out at 13.9%.
`COc1ccnc(CNc2cc(C3CC3)ncn2)c1`: the INHIBITION was determined as -47.2%.
As for `O=C(NCCc1ccccn1)[C@@H]1CC[C@@H]2[C@@H](CCN2Cc2ccoc2)O1`, the figure is 59.9%; as for `Cc1ccnc(NC(=O)c2cccc(OCc3nnnn3C)c2)c1`, 39.8%; as for `CC(NC(=O)NCCCn1cccn1)c1ccncc1` (stereo not drawn), 36.3%.
`CN1CCC(N2CCCC(C(=O)N3Cc4ccccc4C3)C2)CC1` (stereo not drawn): the INHIBITION is reported as 10.6%.
As for `CCCc1nc(NCCCn2ccnc2)c2c(n1)c(C)nn2CC`, the figure is 17.7%.
Consider `CCNC(=O)[C@@H]1C[C@H](N)CN1C(=O)c1cccc(CCC(C)(C)O)c1`, for which the INHIBITION is listed as 17.5%.
As to `Cc1ncc(-c2ccccn2)c(CCNC(=O)CCC2CCCO2)n1` (stereo not drawn), the INHIBITION was 28.5%.
For `Cc1cc(CNc2cncc(C(=O)N(C)C)n2)c2[nH]c(C)c(C)c2c1`, the INHIBITION was found to be 29.7%.
For `Cc1nc(C)n(Cc2cccc(NC3CCN(C)C3=O)c2)n1` (stereo not drawn), the INHIBITION is -41.6%.
`CN1CCN(c2ncc3c(c2C(=O)O)CCN(C2CCOC2)C3)CC1` (stereo not drawn): the INHIBITION was determined as 58.5%.
For `CC(C)c1cc(C(=O)N2CCN(CC3CC3)[C@@H]3CS(=O)(=O)C[C@@H]32)on1` the value was 42.1%.
As for `CC(=O)N1CCCC2(C1)CN(C(=O)C1CCCCC1)CCO2` (stereo not drawn), the figure is 9.97%.
As for `O=C(c1cccs1)N1C[C@@H]2OCCN(CC3CCCO3)[C@@H]2C1` (stereo partly drawn), the figure is -17.1%; as for `CC(NC(=O)NCc1cccs1)c1ccc2c(c1)CCC(=O)N2` (stereo not drawn), -27.8%; as for `O=C(NCC(F)(F)F)C1CSCN1S(=O)(=O)c1cccc(F)c1` (stereo not drawn), -16.6%.
Turning to `CC(C)n1nc(CNc2ncccn2)c2c1CN(C1CCOCC1)CC2`, the INHIBITION is reported as -18.2%.
Regarding `CC(C)SCc1cccc(NC(=O)NC(C)c2nc[nH]n2)c1` (stereo not drawn), the INHIBITION was 5.33%.
For `O=C1CC2(CCN(CCCF)CC2)CN1Cc1cc(F)cc(F)c1`, the INHIBITION is 75.7%.
As to `Cc1c(OCC(=O)NCc2ccccc2Cl)c(=O)ccn1C`, the INHIBITION is listed as 39.6%.
With `O=C1NC2(CCNCC2)CC1c1ccncc1` (stereo not drawn), the INHIBITION is reported as 33.4%.
With `CCc1ccc(NC(=O)N2Cc3c(CN(C)C)nn(C)c3C2)cc1`, the INHIBITION was 33%.
Take `CCOc1ccc(Cl)c(C(=O)N2CCCN(CC(N)=O)CC2)n1`: the INHIBITION is 47%.
As for `NC1CCCCN(Cc2cc(-c3ccccc3OC(F)(F)F)no2)C1` (stereo not drawn), the figure is 79.7%; as for `O=C(CCc1ccccc1F)NS(=O)(=O)c1ccc2c(c1)OCCO2`, 50.3%.
As to `COCCCS(=O)(=O)N1CCN(c2cccc(O)c2)CC1`, the INHIBITION is listed as 14.6%.
For `O=C(CCC1CCCO1)N1CCc2nc(-c3cnccn3)nc(O)c2C1` (stereo not drawn) the value was -22.6%; for `CCC(CNC(=O)Cn1ccnc1)Oc1cccc(F)c1` (stereo not drawn), 42.4%; for `c1csc(-c2noc(C3CCCOC3)n2)c1` (stereo not drawn), -31%.
As for `COCCn1cnc2ccc(NC(=O)C(C)C)cc2c1=O`, the INHIBITION is listed as 39.2%.
As for `Cc1cnc2c(c1NCc1ccc3c(c1)OCO3)c(=O)n(C)c(=O)n2C`, the INHIBITION was determined as 73.3%.
As for `CC(=O)N1CC(=O)N(c2ccccc2)CC12CCN(Cc1ccoc1)C2` (stereo not drawn), the figure is 38.3%.
Consider `COCc1cc(O)nc(C2CCCN(Cc3cc(OC)ccc3F)C2)n1` (stereo not drawn), for which the INHIBITION turned out to be 52.3%.
As to `CCNc1nc(-c2cccnc2)c(-c2ccnc(N3CCOCC3)n2)s1`, the INHIBITION is on record as 39.7%.
For the compound `O=C(Cc1ccccn1)N1C[C@H](OCc2cccnc2)[C@H]2COC[C@H]21`, the INHIBITION is listed as -31%.
`COC(=O)c1cccc(C(=O)N2CCN(c3cc(C)ccc3C)CC2)n1`: the INHIBITION was found to be -19.4%.
For `OCC1CCCCN1CCn1ccnc1-c1nc2ccccc2[nH]1` (stereo not drawn) the value was 38.8%; for `CC(C)c1cc(C(=O)N2CCN(c3ccc(F)c(Cl)c3)CC2)n(C)n1`, 50.8%; for `CN(Cc1ncc(-c2ccccc2C(=O)O)s1)c1ncccn1`, 12%.
Turning to `CCc1ncc(C(=O)N2CC[C@H]3CC[C@@H](C2)N3C)cn1`, the INHIBITION is 61.4%.
For `CCO[C@@H]1CC[C@H]2[C@H]1OCCN2Cc1ccoc1` the value was 35.8%; for `O=C1CN(Cc2cnc3c(-c4ccccc4)cnn3c2)CCCN1`, 75.1%.
For the compound `CCC(CC)c1nnc(NC(=O)N2CCCC(NC(C)=O)C2)s1` (stereo not drawn), the INHIBITION turned out to be 52%.
As for `CN1CCCC(c2nc3c([nH]2)CC(C)(C)CNC3=O)C1` (stereo not drawn), the figure is -67.3%; as for `COC(=O)c1ccc(C2SC(C)=Nc3c2c(=O)[nH]n3C2CCCC2)cc1` (stereo not drawn), 76.3%; as for `CCCn1c(C)c(CC(=O)NCCOC)c2c1CC(C)(C)CC2=O`, -3.72%.
In the case of `CN(CCOc1ccccc1)C(=O)Nc1cccn(C)c1=O`, the INHIBITION came out at 82.4%.
Take `Cc1noc(C)c1CNCc1c(C(C)C)nn(C)c1N1CCOCC1`: the INHIBITION is 34.5%.
As to `CN(CCCO)C(=O)c1ccc2c(c1)nc(N1CC[C@H](O)C1)n2C`, the INHIBITION is -17.7%.
Consider `O=C1CO[C@@H]2CN(CC3CCOCC3)C[C@H]2N1CC1CC1`, for which the INHIBITION is listed as 37.5%.
Consider `CC(C)c1cc(NC(=O)CNC2CCCN(c3cccnn3)C2)on1` (stereo not drawn), for which the INHIBITION is given as 42.9%.
Take `COCCCNC(=O)Cn1c(C)cc(=O)n2nc(-c3cccs3)nc12`: the INHIBITION is on record as 49.1%.
As for `CN1CCc2nc(C3CCCN(S(=O)(=O)c4ccccc4)C3)ncc2C1` (stereo not drawn), the figure is 29.85%; as for `COc1ccc2cc(C3CN(C(=O)C4CCOCC4)CCO3)ccc2c1` (stereo not drawn), 66.8%; as for `CC(NC(=O)C1CCN(C(=O)C2CC2)CC1)c1nncn1C(C)C` (stereo not drawn), 44%.
For `Fc1cccc(N2CCCC3(CN(Cc4ccco4)CCO3)C2)c1` (stereo not drawn) the value was 80%; for `CC(C)c1noc(CCNC(=O)N2CCSC(C(C)C)C2)n1` (stereo not drawn), 37.9%; for `CC(C)N(CC1CCCN(Cc2ccon2)C1)C(=O)OC(C)(C)C` (stereo not drawn), 39.9%.
Turning to `COc1ccc(C[C@H]2CN(C(=O)c3ccc(C)nc3)CC[C@@H]2OC)cc1`, the INHIBITION is recorded as -12.2%.
As to `Cc1cccc2c1C(=O)NC(c1cnc(C3CCC3)s1)N2` (stereo not drawn), the INHIBITION is recorded as -91.5%.
With `O=C(c1cc(Cl)c[nH]c1=O)N1C[C@H]2CC[C@@H](C1)N(Cc1ccccc1)C2`, the INHIBITION was -28.7%.
Take `CC(C)c1nsc(N2CCOCC2)n1`: the INHIBITION stood at 7.3%.
